{
  "source": "PubChem BioAssay AID1159580",
  "about": "(chemical genetic matrix, 2015)",
  "test": "chemical genetic growth profiling, strain panel (AID 1159580);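 note: tested at 20 µM; growth read once vehicle control cultures reached saturation at 30 °C; 1 = growth at the plate median or of vehicle wells; lower values mean less growth of the strain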",
  "conditions": "S. cerevisiae deletion strains, growth OD",
  "note": "“And” between values parts separate entries of the source, which are not always exact repeats. Equal values may be shown once. Among all 5,500 compounds or so, about 2,000 (36%) were called active. Not shown: some 18% with an inconclusive outcome. The list shows a part of the results. Unmarked numbers belong to inactive results. Cut-off read from the data, not from the text of the source: active = normalized growth mostly below about 0.91 (no sharp cut-off); inconclusive = no clear call, values can overlap the other calls; inactive = mostly above about 0.92.",
  "data": [
    {"smiles": "CC(=O)OC1CCC2C3CCc4cc(O)ccc4C3CCC12C", "note": "(stereo not given)", "values": [
      {"measurement": "normalized growth", "setting": "locus YAL021C, strain ccr4, active compounds read low", "result": 0.975},
      {"measurement": "normalized growth", "setting": "locus YAL026C, strain drs2, active compounds read low", "result": 0.96},
      {"measurement": "normalized growth", "setting": "locus YAL030W, strain snc1, active compounds read low", "result": 0.984},
      {"measurement": "normalized growth", "setting": "locus YBL061C, strain skt5, active compounds read low", "result": "0.893 (active)"},
      {"measurement": "normalized growth", "setting": "locus YBR009C, strain hhf1, active compounds read low", "result": 0.969},
      {"measurement": "normalized growth", "setting": "locus YBR021W, strain FUR4, active compounds read low", "result": 0.934},
      {"measurement": "normalized growth", "setting": "locus YBR023C, strain chs3, active compounds read low", "result": "0.881 (active)"},
      {"measurement": "normalized growth", "setting": "locus YBR171W, strain sec66, active compounds read low", "result": 0.996},
      {"measurement": "normalized growth", "setting": "locus YBR229C, strain ROT2, active compounds read low", "result": 1.01},
      {"measurement": "normalized growth", "setting": "locus YBR231C, strain swc5, active compounds read low", "result": 0.966},
      {"measurement": "normalized growth", "setting": "locus YBR279W, strain paf1, active compounds read low", "result": 0.979},
      {"measurement": "normalized growth", "setting": "locus YCL011C, strain gbp2, active compounds read low", "result": 0.929},
      {"measurement": "normalized growth", "setting": "locus YCL016C, strain dcc1, active compounds read low", "result": 0.954},
      {"measurement": "normalized growth", "setting": "locus YCL029C, strain bik1, active compounds read low", "result": 0.99},
      {"measurement": "normalized growth", "setting": "locus YCL061C, strain MRC1, active compounds read low", "result": 0.984},
      {"measurement": "normalized growth", "setting": "locus YCL069W, strain vba3, active compounds read low", "result": 1.02},
      {"measurement": "normalized growth", "setting": "locus YCR088W, strain abp1, active compounds read low", "result": 0.957},
      {"measurement": "normalized growth", "setting": "locus YDL005C, strain med2, active compounds read low", "result": 0.973},
      {"measurement": "normalized growth", "setting": "locus YDL035C, strain GPR1, active compounds read low", "result": 0.973},
      {"measurement": "normalized growth", "setting": "locus YDL040C, strain nat1, active compounds read low", "result": 1.01},
      {"measurement": "normalized growth", "setting": "locus YDL074C, strain BRE1, active compounds read low", "result": 0.827},
      {"measurement": "normalized growth", "setting": "locus YDL101C, strain DUN1, active compounds read low", "result": 0.98},
      {"measurement": "normalized growth", "setting": "locus YDL134C, strain PPH21, active compounds read low", "result": 0.973},
      {"measurement": "normalized growth", "setting": "locus YDL185W, strain tfp1, active compounds read low", "result": 1.02},
      {"measurement": "normalized growth", "setting": "locus YDL192W, strain arf1, active compounds read low", "result": 1.03},
      {"measurement": "normalized growth", "setting": "locus YDR001C, strain nth1, active compounds read low", "result": 0.999},
      {"measurement": "normalized growth", "setting": "locus YDR069C, strain doa4, active compounds read low", "result": 0.957},
      {"measurement": "normalized growth", "setting": "locus YDR101C, strain arx1, active compounds read low", "result": 1},
      {"measurement": "normalized growth", "setting": "locus YDR137W, strain rgp1, active compounds read low", "result": "0.797 (active)"},
      {"measurement": "normalized growth", "setting": "locus YDR150W, strain NUM1, active compounds read low", "result": 1.01},
      {"measurement": "normalized growth", "setting": "locus YDR159W, strain sac3, active compounds read low", "result": "0.842 (active)"},
      {"measurement": "normalized growth", "setting": "locus YDR162C, strain NBP2, active compounds read low", "result": 1},
      {"measurement": "normalized growth", "setting": "locus YDR195W, strain ref2", "result": "0.746 (active)"},
      {"measurement": "normalized growth", "setting": "locus YDR297W, strain sur2, active compounds read low", "result": 0.993},
      {"measurement": "normalized growth", "setting": "locus YDR318W, strain mcm21, active compounds read low", "result": 1},
      {"measurement": "normalized growth", "setting": "locus YDR334W, strain swr1, active compounds read low", "result": 1.01},
      {"measurement": "normalized growth", "setting": "locus YDR335W, strain msn5, active compounds read low", "result": 0.921},
      {"measurement": "normalized growth", "setting": "locus YDR388W, active compounds read low", "result": 0.997},
      {"measurement": "normalized growth", "setting": "locus YDR392W, strain spt3, active compounds read low", "result": "0.608 (active)"},
      {"measurement": "normalized growth", "setting": "locus YDR502C, strain sam2, active compounds read low", "result": 0.991},
      {"measurement": "normalized growth", "setting": "locus YEL003W, strain gim4, active compounds read low", "result": 0.993},
      {"measurement": "normalized growth", "setting": "locus YEL037C, strain rad23, active compounds read low", "result": 1},
      {"measurement": "normalized growth", "setting": "locus YEL061C, strain CIN8 (second series), active compounds read low", "result": 0.978},
      {"measurement": "normalized growth", "setting": "locus YEL061C, strain CIN8, active compounds read low", "result": 0.998},
      {"measurement": "normalized growth", "setting": "locus YER015W, strain faa2, active compounds read low", "result": 0.981},
      {"measurement": "normalized growth", "setting": "locus YER016W, strain bim1, active compounds read low", "result": "0.918 (active)"},
      {"measurement": "normalized growth", "setting": "locus YER110C, active compounds read low", "result": 0.995},
      {"measurement": "normalized growth", "setting": "locus YER111C, strain swi4, active compounds read low", "result": 0.955},
      {"measurement": "normalized growth", "setting": "locus YER155C, strain BEM2 (second series), active compounds read low", "result": 0.934},
      {"measurement": "normalized growth", "setting": "locus YER155C, strain BEM2, active compounds read low", "result": "0.913 (active)"},
      {"measurement": "normalized growth", "setting": "locus YER167W, strain BCK2, active compounds read low", "result": 0.988},
      {"measurement": "normalized growth", "setting": "locus YFR010W, strain ubp6, active compounds read low", "result": 0.963},
      {"measurement": "normalized growth", "setting": "locus YGL078C, strain dbp3, active compounds read low", "result": 1.01},
      {"measurement": "normalized growth", "setting": "locus YGL086W, strain mad1, active compounds read low", "result": 0.979},
      {"measurement": "normalized growth", "setting": "locus YGL167C, strain pmr1, active compounds read low", "result": 0.999},
      {"measurement": "normalized growth", "setting": "locus YGL173C, strain kem1, active compounds read low", "result": 0.991},
      {"measurement": "normalized growth", "setting": "locus YGL227W, strain vid30, active compounds read low", "result": 1.01},
      {"measurement": "normalized growth", "setting": "locus YGL240W, strain doc1, active compounds read low", "result": 0.968},
      {"measurement": "normalized growth", "setting": "locus YGL248W, strain PDE1, active compounds read low", "result": 0.954},
      {"measurement": "normalized growth", "setting": "locus YGL253W, strain hxk2, active compounds read low", "result": 0.96},
      {"measurement": "normalized growth", "setting": "locus YGR078C, strain PAC10, active compounds read low", "result": 0.899},
      {"measurement": "normalized growth", "setting": "locus YGR135W, strain pre9, active compounds read low", "result": 1.03},
      {"measurement": "normalized growth", "setting": "locus YGR229C, strain SMI1, active compounds read low", "result": 0.849},
      {"measurement": "normalized growth", "setting": "locus YGR252W, strain gcn5, active compounds read low", "result": 0.986},
      {"measurement": "normalized growth", "setting": "locus YHR013C, strain ard1, active compounds read low", "result": 0.985},
      {"measurement": "normalized growth", "setting": "locus YHR027C, strain rpn1, active compounds read low", "result": 0.975},
      {"measurement": "normalized growth", "setting": "locus YHR030C, strain SLT2, active compounds read low", "result": "1.01 and 0.911"},
      {"measurement": "normalized growth", "setting": "locus YHR079C, strain IRE1 (second series), active compounds read low", "result": 1},
      {"measurement": "normalized growth", "setting": "locus YHR079C, strain IRE1, active compounds read low", "result": 0.938},
      {"measurement": "normalized growth", "setting": "locus YHR094C, strain hxt1, active compounds read low", "result": 1.02},
      {"measurement": "normalized growth", "setting": "locus YHR129C, strain ARP1, active compounds read low", "result": 1},
      {"measurement": "normalized growth", "setting": "locus YHR142W, strain chs7, active compounds read low", "result": 0.903},
      {"measurement": "normalized growth", "setting": "locus YHR200W, strain rpn10, active compounds read low", "result": 1.02},
      {"measurement": "normalized growth", "setting": "locus YIL066C, strain RNR3, active compounds read low", "result": 0.962},
      {"measurement": "normalized growth", "setting": "locus YIL073C, strain SPO22, active compounds read low", "result": 0.957},
      {"measurement": "normalized growth", "setting": "locus YIL125W, strain kgd1, active compounds read low", "result": 1.01},
      {"measurement": "normalized growth", "setting": "locus YIR030C, strain dcg1, active compounds read low", "result": 1.02},
      {"measurement": "normalized growth", "setting": "locus YJL092W, strain hpr5, active compounds read low", "result": 0.986},
      {"measurement": "normalized growth", "setting": "locus YJL095W, strain BCK1 (second series), active compounds read low", "result": 1},
      {"measurement": "normalized growth", "setting": "locus YJL095W, strain BCK1, active compounds read low", "result": "0.892 and 0.899"},
      {"measurement": "normalized growth", "setting": "locus YJL115W, strain asf1, active compounds read low", "result": 1.01},
      {"measurement": "normalized growth", "setting": "locus YJL129C, strain trk1, active compounds read low", "result": 0.92},
      {"measurement": "normalized growth", "setting": "locus YJL134W, strain LCB3, active compounds read low", "result": 1.01},
      {"measurement": "normalized growth", "setting": "locus YJL154C, strain vps35, active compounds read low", "result": 0.988},
      {"measurement": "normalized growth", "setting": "locus YJL164C, strain tpk1, active compounds read low", "result": 0.954},
      {"measurement": "normalized growth", "setting": "locus YJL166W, strain qcr8, active compounds read low", "result": 0.974},
      {"measurement": "normalized growth", "setting": "locus YJL168C, strain set2, active compounds read low", "result": 1.01},
      {"measurement": "normalized growth", "setting": "locus YJL187C, strain SWE1 (second series), active compounds read low", "result": 0.944},
      {"measurement": "normalized growth", "setting": "locus YJR043C, strain POL32, active compounds read low", "result": 0.938},
      {"measurement": "normalized growth", "setting": "locus YJR066W, strain TOR1, active compounds read low", "result": 0.905}
    ]}
  ]
}
